Experiment [1] in a line: compounds binding Alexa647 anti-His antibody – biochemical, small-molecule microarray, 635 nm fluorescence, artefact control for SMM control protein annotation, primary screen (AID 1128).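 Also: score merges feature fluorescence with signal-to-noise for each printed compound spot.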 The note with it: higher = more signal.
In experiment [2] the test system is Human papillomavirus type 1a E7 protein (residues 1-88). Put plainly: HPV1a E7 small-molecule binders, primary screen, biochemical, small-molecule microarray, residues 1-88, 635 nm (AID 1129). Particulars: small-molecule microarray binding, fluorescence 635 nm; higher = more signal.
For experiment [3], the target named is Focal adhesion kinase 1 (Homo sapiens) (UniProt Q05397). Kind of experiment: PTK2 protein binding on printed compound slides – biochemical, small-molecule microarray, 635/667 nm fluorescence, BSA, DTT, primary screen (AID 1130).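 Also: composite of spot emission at 667 nm and signal to noise over triplicate slides.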 The note with it: 635 nm fluorescence, higher = more signal.
Chain of Focal adhesion kinase 1 (Homo sapiens) (Q05397 whole entry, looked up): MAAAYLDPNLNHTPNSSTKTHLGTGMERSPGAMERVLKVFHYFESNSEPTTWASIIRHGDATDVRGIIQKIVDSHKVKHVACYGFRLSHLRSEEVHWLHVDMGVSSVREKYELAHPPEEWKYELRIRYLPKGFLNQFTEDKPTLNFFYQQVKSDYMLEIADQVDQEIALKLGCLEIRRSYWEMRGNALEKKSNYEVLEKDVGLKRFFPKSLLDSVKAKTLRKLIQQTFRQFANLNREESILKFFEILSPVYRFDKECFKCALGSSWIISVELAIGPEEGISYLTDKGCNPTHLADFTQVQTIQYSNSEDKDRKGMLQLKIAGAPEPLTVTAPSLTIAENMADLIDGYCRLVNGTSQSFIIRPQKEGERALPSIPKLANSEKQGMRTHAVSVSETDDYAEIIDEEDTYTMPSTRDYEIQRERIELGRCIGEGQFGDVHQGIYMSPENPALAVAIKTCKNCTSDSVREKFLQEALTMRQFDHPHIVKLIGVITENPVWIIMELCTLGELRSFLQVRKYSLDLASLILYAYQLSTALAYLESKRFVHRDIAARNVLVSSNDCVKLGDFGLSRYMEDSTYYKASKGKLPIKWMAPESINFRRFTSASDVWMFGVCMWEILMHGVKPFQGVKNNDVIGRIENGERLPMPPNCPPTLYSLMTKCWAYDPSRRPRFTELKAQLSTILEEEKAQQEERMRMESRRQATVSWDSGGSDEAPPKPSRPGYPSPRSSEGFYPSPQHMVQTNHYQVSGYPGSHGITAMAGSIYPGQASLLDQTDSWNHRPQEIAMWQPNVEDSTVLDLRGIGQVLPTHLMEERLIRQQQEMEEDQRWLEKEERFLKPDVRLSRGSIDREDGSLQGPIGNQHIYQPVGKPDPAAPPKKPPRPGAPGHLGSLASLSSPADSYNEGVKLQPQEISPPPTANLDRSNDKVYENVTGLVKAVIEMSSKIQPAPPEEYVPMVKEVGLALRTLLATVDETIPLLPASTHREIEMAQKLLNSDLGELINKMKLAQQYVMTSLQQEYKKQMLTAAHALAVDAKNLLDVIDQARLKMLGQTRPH
Experiment [4] concerns Fibrinogen (Alexa647-labelled). Put plainly: Alexa647-fibrinogen binding to printed small molecules – biochemical, small-molecule microarray, 635/667 nm fluorescence, artefact control for SMM control-protein annotation, profiling panel (AID 1131).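 Also: z-score merges 667 nm fluorescence with per-spot signal-to-noise over triplicate slides.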 Particulars: fibrinogen-A647 binding fluorescence, higher = more signal.
For experiment [5], the target named is Follistatin (Homo sapiens) (UniProt P19883). Put plainly: FST protein binding to printed compounds – biochemical, small-molecule microarray, 635/667 nm fluorescence, primary screen (AID 1132). Particulars: 635 nm fluorescence, higher = more signal.
Chain of Follistatin (Homo sapiens) (P19883 whole entry, looked up): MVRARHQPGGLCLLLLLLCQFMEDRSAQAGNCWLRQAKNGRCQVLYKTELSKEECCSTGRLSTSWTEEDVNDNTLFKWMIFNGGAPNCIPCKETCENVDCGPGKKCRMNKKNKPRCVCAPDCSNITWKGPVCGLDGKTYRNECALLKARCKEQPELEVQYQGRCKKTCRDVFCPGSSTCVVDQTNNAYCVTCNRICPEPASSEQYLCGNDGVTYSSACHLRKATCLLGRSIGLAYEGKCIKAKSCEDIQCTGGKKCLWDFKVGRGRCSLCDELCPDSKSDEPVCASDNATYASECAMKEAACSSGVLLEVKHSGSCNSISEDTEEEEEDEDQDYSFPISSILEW
The target in experiment [6] is Fibroblast growth factor 2 (Homo sapiens) (UniProt P09038). Put plainly: basic fibroblast growth factor binding to printed compounds – biochemical, small-molecule microarray, 635/667 nm fluorescence, primary screen (AID 1133). The note with it: FGF2, fluorescence 635/667, higher = more signal.
Chain of Fibroblast growth factor 2 (Homo sapiens) (P09038 whole entry, looked up): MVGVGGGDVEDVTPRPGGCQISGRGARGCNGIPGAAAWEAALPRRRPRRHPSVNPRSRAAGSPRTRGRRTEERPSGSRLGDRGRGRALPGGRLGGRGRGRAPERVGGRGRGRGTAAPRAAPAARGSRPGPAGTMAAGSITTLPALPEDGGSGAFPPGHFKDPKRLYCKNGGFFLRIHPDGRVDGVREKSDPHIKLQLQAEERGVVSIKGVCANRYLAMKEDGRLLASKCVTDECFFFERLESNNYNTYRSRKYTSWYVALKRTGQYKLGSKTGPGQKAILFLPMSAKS
Experiment [7] in a line: JC-1 mitochondrial potential readout, lung cancer cells – cell-based, A549, JC-1 fluorescence, basal, 24 h, 100 nL, profiling panel (AID 1138).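 Also: A549 lung adenocarcinoma cells under basal conditions with no added stimulus; test concentration not given here.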 Particulars: higher = more signal.
In the next experiment the test system is Lefty1. Put plainly: Lefty1 protein binding to printed compounds – biochemical, small-molecule microarray, 635/667 nm fluorescence, primary screen (AID 1139). The note with it: fluorescence 635/667, higher = more signal.
The subject of experiment [8] is wheat germ agglutinin (Triticum aestivum), Alexa647-labelled. Kind of experiment: Alexa647-WGA lectin binding to printed small molecules – biochemical, small-molecule microarray, 635/667 nm fluorescence, artefact control for SMM control-protein annotation, profiling panel (AID 1140).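 Also: score merges 667 nm feature emission with signal to noise over triplicate slides.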 The note with it: WGA-A647 binding, 635 nm fluorescence, higher = more signal.
Experiment [9] addresses Luciferin 4-monooxygenase (Photinus pyralis) (UniProt P08659). Kind of experiment: inhibition of purified Photinus pyralis luciferase – biochemical, luminescence, purified enzyme, 2006 set, primary screen (AID 1141).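 Also: cell-free assay with purified firefly luciferase at 100 ng per well in PBS; test concentration not given here.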 Particulars: purified firefly luciferase, SteadyGlo luminescence, 30 min; higher = more signal, called active from +8 up or from −8 down.
For experiment [10], the system named is Wnt5a (protein binding on small-molecule microarray). Kind of experiment: small molecules binding Wnt5a protein – biophysical, small-molecule microarray, 635/667 nm fluorescence, primary screen (AID 1142).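 Also: fluorescence read at 667 nm with signal to noise per printed feature.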 Particulars: 635 nm fluorescence, higher = more signal.
The nature of experiment [11]: ATP-based viability of Huh7 replicon cells – cell-based, CellTiter-Glo luminescence, basal, 48 h, cytotoxicity control for HCV replication inhibitor project, primary screen (AID 1143).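 Also: Huh7 hepatoma cells carrying a hepatitis C replication reporter with no stimulus; test concentration not given here.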 The note with it: higher = more signal, called active from +8 up or from −8 down. (In antiviral work, replicon cells carry a viral genome segment that copies itself.)
Experiment [12] can be described thus: Pseudomonas biofilm growth suppression – PAO1 strain, BacTiter-Glo luminescence, LB-PBS, primary screen (AID 1144). Particulars: P. aeruginosa PAO1 biofilm, 12 h, higher = more signal.
The nature of experiment [13]: basal CRE-LacZ reporter activity in PC12 – cell-based, unstimulated, primary screen (AID 1145). The note with it: no forskolin, luminescence, 4.5 h, higher = more signal, called active from +8 up or from −8 down.
Experiment [14] is described as follows: forskolin-driven CRE-LacZ activity in PC12 – cell-based, CRE-LacZ reporter, forskolin-stimulated, primary screen (AID 1146).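 Also: PC12 cells with 6xCRE LacZ reporter stimulated by forskolin 10 µM; beta-galactosidase reporter signal reflecting CREB driven transcription.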 Particulars: luminescence, 4.5 h, higher = more signal, called active from +8 up or from −8 down.
The target of experiment [15] is Streptavidin (Streptomyces avidinii) (UniProt P22629). Kind of experiment: compounds binding control protein streptavidin – biophysical, small-molecule microarray, 635/667 nm fluorescence, artefact control for SMM compound annotation, primary screen (AID 1147).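 Also: signal reflects streptavidin binding to arrayed compounds as a control protein.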 Particulars: higher = more signal.
Chain of Streptavidin (Streptomyces avidinii) (P22629 whole entry, looked up): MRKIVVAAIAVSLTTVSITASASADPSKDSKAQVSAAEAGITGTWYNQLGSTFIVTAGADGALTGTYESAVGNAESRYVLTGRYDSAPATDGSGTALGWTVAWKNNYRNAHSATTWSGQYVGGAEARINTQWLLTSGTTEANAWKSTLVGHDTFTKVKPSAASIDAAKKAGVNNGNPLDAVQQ
Experiment [16] in a line: probe aInhba binding on compound microarray – biochemical, small-molecule microarray, 635/667 nm fluorescence, primary screen (AID 1148).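 Also: score merges 667nm spot fluorescence with signal-to-noise for antibody binding to printed compounds.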 The note with it: higher = more signal.
Experiment [17] concerns the target Torsin-1A (Homo sapiens) (UniProt O14656). Put plainly: TOR1A wild-type binding on microarray – cell lysate, small-molecule microarray, lysate, 635/667 nm, primary screen (AID 1149). Particulars: COS7 hTOR1A-WT lysate, 635 nm fluorescence, higher = more signal.
Experiment [18] shares this target. Put plainly: torsin A mutant lysate binding on microarrays – cell lysate, small-molecule microarray, COS7 lysate, 635/667 nm fluorescence, primary screen (AID 1150).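 Also: score pools 667 nm emission and signal to noise measuring lysate protein binding.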 The note with it: COS7 hTOR1A mutant lysate, 635 nm fluorescence, higher = more signal.
Experiment [19] deals with Sonic hedgehog protein (Shh). Put plainly: Sonic hedgehog microarray binding compounds – biochemical, small-molecule microarray, 635/667 nm fluorescence, primary screen (AID 1151).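 Also: Shh protein binding to compounds spotted on small-molecule microarray slides; score combines spot fluorescence intensity with signal-to-noise across triplicate slides.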 Particulars: 635 nm fluorescence, higher = more signal.

Activity calls are given as the source filed them. Unless noted, no rule for the calls is given here.

Chain of Luciferin 4-monooxygenase (Photinus pyralis) (P08659 whole entry, looked up): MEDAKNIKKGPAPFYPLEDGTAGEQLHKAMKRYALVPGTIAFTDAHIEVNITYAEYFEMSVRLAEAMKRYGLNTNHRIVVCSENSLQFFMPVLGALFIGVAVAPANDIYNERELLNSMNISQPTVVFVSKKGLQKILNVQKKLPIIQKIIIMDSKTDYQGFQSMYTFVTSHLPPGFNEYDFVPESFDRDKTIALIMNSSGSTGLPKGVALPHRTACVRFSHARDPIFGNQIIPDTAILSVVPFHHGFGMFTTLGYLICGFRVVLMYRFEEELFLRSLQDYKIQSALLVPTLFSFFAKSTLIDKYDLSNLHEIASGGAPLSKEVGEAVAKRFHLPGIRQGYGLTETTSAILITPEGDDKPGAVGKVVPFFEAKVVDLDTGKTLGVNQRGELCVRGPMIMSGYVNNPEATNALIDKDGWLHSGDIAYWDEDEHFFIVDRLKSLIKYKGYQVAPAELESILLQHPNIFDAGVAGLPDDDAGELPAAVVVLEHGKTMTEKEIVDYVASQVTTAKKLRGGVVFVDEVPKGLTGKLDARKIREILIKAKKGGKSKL
Chain of Torsin-1A (Homo sapiens) (O14656 whole entry, looked up): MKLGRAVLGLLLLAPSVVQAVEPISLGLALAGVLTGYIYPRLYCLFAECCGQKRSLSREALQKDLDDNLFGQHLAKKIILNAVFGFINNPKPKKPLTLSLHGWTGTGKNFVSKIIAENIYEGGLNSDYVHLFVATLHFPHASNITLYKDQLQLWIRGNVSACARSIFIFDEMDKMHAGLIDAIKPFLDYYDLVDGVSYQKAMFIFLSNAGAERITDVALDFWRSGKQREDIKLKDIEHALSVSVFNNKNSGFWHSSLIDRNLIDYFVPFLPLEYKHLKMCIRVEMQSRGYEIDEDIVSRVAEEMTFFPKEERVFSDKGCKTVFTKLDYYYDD

For the molecule `CCCCC(=C=CC[C@@H](O)c1ccccc1OCCO)CCO`, the composite z-score in experiment [1] was -0.448; in experiment [2], -0.21; in experiment [3], -0.206; in [4] it was -0.883; in experiment [5] it was 0.531; in [6], -0.397. Moreover, the composite z-score was 0.036 with Lefty1; 0.177 in experiment [8]; -0.235 in experiment [10]; -0.488 in experiment [15]; 0.0173 in experiment [16]; -0.873 with Torsin-1A (Homo sapiens) [17]. For the same molecule, the composite z-score is 0.286 with Torsin-1A (Homo sapiens) [18] and 0.134 in experiment [19]. Besides, the z-score in experiment [7] is 1.25; in experiment [9] it was -1.85 (inactive); in [11] it was -0.717 (inactive); in [12], -0.0652 (inactive); in [13], 17.8 (active); in [14], 0.905 (inactive).

In the case of `C[C@@H]1ON(c2cccc(C(=O)OC(C)(C)C)c2)[C@H](c2ccc(Br)cc2)[C@H]1C(=O)N1C(=O)OC[C@H]1Cc1ccccc1`, the composite z-score turned out to be 0.556 in experiment [1]; 0.77 in experiment [2]; 0.306 in experiment [3]; 0.937 in experiment [4]; 1.21 in experiment [5]; 0.735 in experiment [6]. The composite z-score came out at 0.766 with Lefty1; 0.106 in experiment [8]; 0.458 in experiment [10]; 0.852 in [15]; 0.134 in [16]; 0.18 with Torsin-1A (Homo sapiens) [17]. In addition, the composite z-score with Torsin-1A (Homo sapiens) [18] worked out at 0.389; in experiment [19] it was 0.937. Moreover, the z-score in experiment [7] was 1.63; in experiment [9] it was -0.68 (inactive); in experiment [11], -0.242 (inactive); in experiment [12], 0.938 (inactive); in [13], 1.49 (inactive); in experiment [14] it was -0.278 (inactive).

`Cc1ccc(S[C@]2(C(=O)NCC(C)C)CC(=O)N(Cc3cc(C(F)(F)F)cc(C(F)(F)F)c3)[C@@H]2c2ccc(CO)cc2I)cc1`: the composite z-score is -0.316 in experiment [1]; -1.08 in [2]; -0.55 in experiment [3]; -0.819 in experiment [4]; -1.59 in experiment [5]; -1.1 in experiment [6]. Further, the composite z-score was -2.21 in the experiment with Lefty1; -0.192 in [8]; -0.0088 in experiment [10]; -0.634 in experiment [15]; 0.0173 in experiment [16]; -1.72 in the experiment with Torsin-1A (Homo sapiens) [17]. The results for the composite z-score (with Torsin-1A (Homo sapiens) [18]; in experiment [19]) were -0.913 and -1.05, respectively. Also, the z-score in experiment [7] was -0.553; in experiment [9], 0.328 (inactive); in experiment [11], -1.19 (inactive); in [12], -0.486 (inactive); in [13], 0.441 (inactive); in experiment [14] it was 0.845 (inactive).

For `CC(C)(C)OC(=O)CC[C@@]1(C(=O)NCCN2CCOCC2)N=C(c2ccc(OCCCO)cc2)O[C@@H]1c1ccccc1N=[N+]=[N-]`, the composite z-score in experiment [1] was 0.22; in experiment [2], 1.2; in [3] it was 1.21; in experiment [4], 0.554; in experiment [5], 1.18; in experiment [6] it was -0.156. Also, the composite z-score is -0.0836 with Lefty1; 0.0832 in experiment [8]; 0.492 in [10]; 0.554 in experiment [15]; 0.0614 in experiment [16]; 1.67 with Torsin-1A (Homo sapiens) [17]. Moreover, the values for the composite z-score (with Torsin-1A (Homo sapiens) [18]; in [19]) were 1.43 and -0.431, respectively. Moreover, the z-score in experiment [7] is 1.26; in experiment [9] it was -9.63 (active); in experiment [11], -1.34 (inactive); in experiment [12], 1.45 (inactive); in experiment [13], 1.55 (inactive); in [14], -0.564 (inactive).

For the molecule `COCC(=C=CC[C@H](O)c1ccccc1OCCO)C[C@H](O)c1cc(Cl)cc(Cl)c1O`, the composite z-score in experiment [1] is -0.058; in experiment [2] it was 0.914; in experiment [3], 0.469; in experiment [4], 0.974; in experiment [5] it was 0.888; in experiment [6], 1.59. Moreover, the composite z-score in the experiment on Lefty1 is 0.685; in experiment [8] it was 0.351; in [10], 0.626; in experiment [15], 0.423; in [16], -0.0877; with Torsin-1A (Homo sapiens) [17], -0.256. The composite z-score with Torsin-1A (Homo sapiens) [18] came to 1.72; in experiment [19] it was 1.37. The z-score in [7] is -0.54; in [9], -1.28 (inactive); in experiment [11] it was -8.22 (active); in experiment [12] it was 0.421 (inactive); in [13], 24.4 (active); in experiment [14], -0.753 (inactive).

The values are drawn from PubChem BioAssay.
